An excerpt weighted towards active compounds, which were near 1.8% of everything screened.
LYPLA2 counter = counter-screen for PME1 inhibitors: inhibitors of human LYPLA2. O95372. recombinant LYPLA2, FP-Rh probe fluorescence polarization. inhibition, % at 5.9 µM. 320,000 tested, 0.38% active. AID 2177;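 active means inhibition above the screen-wide mean plus 3 SD, limit set per campaign, cut at about 26% in these data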;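 further: 0% = LYPLA2 with DMSO and 100% = wells lacking LYPLA2 enzyme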
Target sequence (O95372 whole entry, looked up): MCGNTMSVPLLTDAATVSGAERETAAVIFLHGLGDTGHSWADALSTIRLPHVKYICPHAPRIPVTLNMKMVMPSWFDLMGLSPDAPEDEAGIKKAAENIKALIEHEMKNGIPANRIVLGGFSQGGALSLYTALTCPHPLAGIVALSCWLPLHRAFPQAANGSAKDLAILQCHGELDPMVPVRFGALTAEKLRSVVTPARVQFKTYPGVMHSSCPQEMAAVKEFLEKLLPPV
GSTO1 counter = blocks human GSTO1 in RBBP9 counter-screen; 300,000 tested, 1.1% active; recombinant GSTO1, activity-based probe fluorescence polarization; AID 1974; P78417; inhibition, % at 5.96 µM;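 active means inhibition above the campaign mean inhibition plus 3 SD, cut at about 35% in these data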;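 further: 0% = GSTO1-1 with DMSO and 100% = wells lacking GSTO1-1 enzyme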
PME-1 primary = PME-1 (human) inhibition; recombinant PME-1, FP-Rh probe fluorescence polarization; Q9Y570; 320,000 tested, 0.53% active; inhibition, % at 5.9 µM;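 active means inhibition above the campaign mean of all compounds plus 3 SD, cut at about 26% in these data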;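 further: competitive labeling of PME-1 active site by serine hydrolase directed probe; 0% = PME-1 with DMSO and 100% = wells lacking PME-1 enzyme; inhibitors block probe labeling so polarization falls and inhibition rises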
PAD4 inh = blocks human protein arginine deiminase 4; Q9UM07; recombinant PAD4, RCA probe fluorescence polarization; inhibition, % at 6.36 µM; 330,000 tested, 0.41% active; AID 485272;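 active means percent inhibition above a cutoff equal to the mean of all tested compounds plus 3 SD, cut at about 15% in these data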;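 further: 0% = PAD4 with RCA probe and DMSO and 100% = probe without PAD4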
Fam108B inh = counter-screen for RBBP9 inhibitors: inhibitors of mouse Fam108B; inhibition, % at 9.51 µM; recombinant Fam108B, FP-Rh probe fluorescence polarization; 300,000 tested, 0.33% active; AID 1947;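 active means inhibition above the screen mean inhibition plus 3 SD, computed separately per campaign, cut at about 18% in these data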;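 further: inhibitors lower polarization as less probe binds the enzyme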
LYPLA1 inh = LYPLA1 (human) inhibition in PME1 counter-screen | inhibition, % at 5.9 µM | recombinant LYPLA1, FP-Rh probe fluorescence polarization | 320,000 tested, 0.16% active;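 active means inhibition above the mean of all tested compounds plus 3 SD, set per campaign, cut at about 14% in these data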;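 further: inhibitors block serine hydrolase probe labeling of LYPLA1 so polarization falls; 0% = enzyme with DMSO and 100% = wells lacking LYPLA1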
Target sequence (O75608 whole entry, looked up): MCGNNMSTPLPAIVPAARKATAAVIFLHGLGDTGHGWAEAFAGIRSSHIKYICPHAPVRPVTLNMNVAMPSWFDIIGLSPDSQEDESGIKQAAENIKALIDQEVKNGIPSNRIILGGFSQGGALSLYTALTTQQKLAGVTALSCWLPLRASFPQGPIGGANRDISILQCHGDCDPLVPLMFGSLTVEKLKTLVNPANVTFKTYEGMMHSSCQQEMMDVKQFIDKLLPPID
Fam108b confirm = Fam108b (mouse) hydrolase inhibition, confirmation assay. inhibition, % at 9.51 µM. 930 tested, 44% active. recombinant Fam108b, FP-Rh probe fluorescence polarization. shares compounds with Fam108B inh. AID 1978;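 active means inhibition above a limit from the primary screen, the mean over all compounds plus 3 SD, cut at about 19% in these data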;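 further: 0% = median of active Fam108b wells and 100% = catalytically dead S170A mutant; inhibitors free the probe so polarization falls as inhibition rises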
Fam108b inh = mouse ABHD17B inhibition; shares compounds with Fam108B inh; recombinant Fam108b, gel-based ABPP, fluorophosphonate probe; inhibition, % at 20 µM; 260 tested, 44% active; in the data active means inhibition above about 40%
* marks the source's active call; other numbers are inactive results; / = not tested or not shown.

SMILES	LYPLA2 counter	GSTO1 counter	PME-1 primary	PAD4 inh	Fam108B inh	LYPLA1 inh	Fam108b confirm	others
O=C(CSc1nnc(CNC(=O)c2c(F)cccc2F)o1)c1ccccc1	8	5	-9	-3	0	1	/
CCCCN(CCCC)CCNC(=O)c1cn(CC)c2ccc(S(=O)(=O)N(C)C3CCCCC3)cc2c1=O	5	2	82*	1	1	-1	/
Cc1ccc(Cn2c(C(C)Nc3nc(-c4ccc(Cl)c([N+](=O)[O-])c4)cs3)nc3cc(C(F)(F)F)ccc32)cc1 (centres undefined)	-1	-5	-9	-3	-6	-6	/
CCN(CC)CCCN(C(=O)c1cccc(C)c1)c1nc(-c2ccc(OC)cc2)cs1	1	0	3	2	2	0	/
CC(=O)NCCn1ccc2ccccc21	-9	11	-6	-3	22*	-1	5
COc1ccccc1NC(=O)c1cc2cc(Br)ccc2cc1O	-6	-9	7	-5	38*	-17	18
COC(C[C@H]1O[C@@H]1[C@H](O)COCc1ccccc1)OC	2	/	-5	-7	/	0	/
Cn1ncc2c(Nc3ccc(Br)cc3)nc(Nc3ccc(Br)cc3)nc21	-57	-34	11	0	19*	-40	-21
COc1cc(-c2nc(-c3ccc4c(c3)-c3ccccc3S4(=O)=O)c(-c3ccccc3)[nH]2)cc(OC)c1O	-13	-29	1	-8	32*	-21	37*	Fam108b inh=80*
Nc1nonc1N/N=C/c1c(O)ccc2ccccc12	-39	-21	30*	1	24*	-29	6
CCOC(=O)/C(=N\Nc1ccc(Cl)cc1)c1csc(Nc2ccccc2)n1	5	2	29*	2	21*	-5	27*
Cc1ccc(NC(=O)CN2C(=O)N/C(=C/c3cccn3-c3ccc(C(=O)O)cc3)C2=O)cc1	6	37*	-10	5	44*	-5	39*	Fam108b inh=0
CCCc1cc(=O)[nH]c(SCC(=O)Nc2ccc(N3CCCCC3)cc2)n1	/	/	/	2	/	/	/
Cc1ccccc1-c1nc2sc3c(c2c(=O)o1)CCC3	-1	2	-5	-1	21*	1	11
O=c1oc2cc(O)ccc2cc1-c1nc2c(s1)CCc1ccccc1-2	0	7	9	2	22*	0	23*
C#Cc1ccc([C@@H]2C=C(C(=O)O)O[C@H](OCC)[C@H]2CCCO)cc1	-2	2	-3	-1	-2	-2	/
CCN(CC)c1ccc(/C=N/N(c2ccccc2)c2ccccc2)c(O)c1	-11	6	-5	-11	-1	-2	/
O=C(Nc1ccc(N2CCOCC2)cc1)Nc1ccc2nc(-c3ccco3)c(-c3ccco3)nc2c1	13	2	65*	0	26*	-5	13
O=C(O)c1ccc(NC(=O)c2cccc(C(=O)Nc3ccc(C(=O)O)cc3)n2)cc1	19	-31	22	5	21*	1	13
Cc1cc(N/N=C/c2ccc(O)cc2O)nc(-c2ccccc2O)n1	3	7	65*	9	34*	-14	14
Cc1ccc(Nc2cc(=O)oc3ccccc23)c(C)c1	3	-3	1	2	-1	-1	/
Cc1sc(=NC(=O)c2ccco2)n(C)c1-c1ccccc1	0	-1	2	-9	0	-3	/
CC1=Nc2nc(N3CCCCC3)c(C#N)c3c4c(nc(c23)N1)N(c1ccc(C(C)C)cc1)C(=O)C4	-1	28	14	11	27*	-8	14
Cc1ccc(S(=O)(=O)NC2CC2)s1	1	11	2	2	1	-3	/
CCN1C(=O)N(c2cccc3ccccc23)C(C)=CC1(C)C	3	1	3	0	-1	0	/
SMILES	LYPLA2 counter	GSTO1 counter	PME-1 primary	PAD4 inh	Fam108B inh	LYPLA1 inh	Fam108b confirm	others
COc1ccc(OCc2cc(-c3ccc(Cl)cc3)no2)cc1	-2	-6	1	5	-3	0	/
COc1ccc(-n2nc(C(=O)NCC(=O)N3CCOCC3)c3ccccc3c2=O)cc1OC	6	2	1	-3	-5	6	/
CCc1ccc(NC(=O)COn2nnc3ccc(S(=O)(=O)N(C)C)cc32)cc1	-1	26	3	-2	-4	-3	/
Cc1cccc2cc(C#N)c(SCC#N)nc12	-8	-2	31*	-2	4	-1	/
O=c1oc2c(O)c(O)cc3c(=O)oc4c(O)c(O)cc1c4c23	-1	70*	-20	-4	55*	-11	42*	Fam108b inh=0
CCOc1cc(/C=C2\C(=O)N(c3ccc(C(N)=O)cc3)N=C2C)ccc1OC(=O)c1cccs1	15	73*	9	27*	20*	1	8
Nn1c(SCC(=O)Nc2c(Cl)cccc2Cl)nncc1=O	3	0	1	-1	3	3	/
Cc1nnc(C)n1/N=C/c1c(O)ccc2ccccc12	4	33	0	-5	3	-3	/
O=[N+]([O-])c1ccccc1/C=C/C=N/Nc1ccc(S(=O)(=O)Nc2ccc(Cl)cc2)cc1[N+](=O)[O-]	12	1	40*	-2	60*	-10	12
O=C(Nc1ccc(-c2csc(Nc3ccc(Cl)cc3)n2)cc1)c1cc([N+](=O)[O-])cc(C(F)(F)F)c1	-9	0	9	1	29*	-17	-5
CCOc1ccc(N(CC(=O)NCCSCc2ccco2)S(=O)(=O)c2ccc(C)cc2)cc1	-2	1	6	-4	-6	-3	/
O=C(CN(C(=O)c1csnn1)c1ccccc1C(F)(F)F)NCc1ccccc1	2	-1	-2	0	-1	-4	/
Nc1ccc2c(c1)C(=O)c1ccccc1-2	1	6	-2	-1	1	0	/
Cc1c(O)ccc(C=NNc2nc(-c3cccnc3)nc3ccccc23)c1O	/	/	/	/	/	/	/	Fam108b inh=60*
Cc1[nH]n(-c2ccccc2)c(=O)c1C(c1ccccc1C(=O)O)c1c(C)[nH]n(-c2ccccc2)c1=O	2	4	-1	-3	-5	3	/
COc1ccc(OC)c(S(=O)(=O)N2CCCC(C(=O)NCc3ccco3)C2)c1 (centres undefined)	2	-1	-5	-3	1	3	/
CCOc1ccc(-c2c[n+]3c(n2-c2ccccc2)CCCCC3)cc1	-3	-1	-2	-7	-1	-1	/
COCC(=O)N(Cc1cc2cc(OC)ccc2[nH]c1=O)c1ccc(C)cc1	-1	-9	-1	-6	23*	-1	6
CCN(CC)S(=O)(=O)c1cccc(NC2=NCCCCC2)c1	-1	19	-5	0	4	2	/
CC1=Nc2ccccc2/C1=C\c1sc(Nc2ccc(C)cc2)nc1O	-2	2	52*	-3	23*	-3	5

Source: PubChem BioAssay
